ChEMBL document CHEMBL4513146, “CO-ADD screening of Karazin Kharkiv National University (Ukraine) compounds”
Measured potencies and affinities stand elsewhere.

Key:
Staphylococcus aureus = conditions: Concentration 32 ug.mL-1;; ASSAY_TEST Inhibition of Bacterial Growth; detection method Absorption (OD600); MEDIA CAMHB; plate type 384well; NBS; CORNING #3640; time 18 hr
Escherichia coli = conditions: Concentration 32 ug.mL-1;; ASSAY_TEST Inhibition of Bacterial Growth; detection method Absorption (OD600); MEDIA CAMHB; plate type 384well; NBS; CORNING #3640; time 18 hr

Compound | Inhibition (Staphylococcus aureus) [%] | Inhibition (Escherichia coli) [%]
CCc1cccc(NC(=O)Cn2c(=O)c3nnc(C(C)C)n3c3ccccc32)c1 | 12.07 | 8.67
CCOc1ccc(-n2ccn3c(SCC#N)nnc3c2=O)cc1 | 8.92 | 2.37
CCc1ccc(N(Cc2ccc(C)cc2)S(=O)(=O)c2cccn3c(CC)nnc23)cc1 | 5.86 | -4.79
COc1ccccc1CNC(=O)Cn1nc2c(N3CCSCC3)nccn2c1=O | 5.62 | -5.9
Cc1nnc2ccc(S(=O)(=O)N(Cc3ccc(F)cc3)c3cc(F)cc(F)c3)cn12 | 4.18 | -6.59
CC(C)(C)Sc1ccc2nn(CC(=O)Nc3ccccc3C(F)(F)F)c(=O)n2n1 | 6.28 | -2.49
O=C(Cn1nc2n(Cc3ccccc3)c(=O)c3ccccc3n2c1=O)Nc1ccc2c(c1)OCO2 | -3.15 | 1.74
Cc1ccc(-c2cc3c4nn(CC(=O)NCc5ccc(Cl)cc5)c(=O)n4ccn3n2)cc1C | 6.87 | 6.43
COc1ccc(OC)c(NC(=O)Cn2nc3c(Sc4ccccc4)nc4ccccc4n3c2=O)c1 | 6.17 | -0.83
O=c1n(Cc2nc(-c3ccc(Br)cc3)no2)nc2ccc(-c3ccccc3)nn12 | 5.03 | -5.77
CCCn1c(=O)c2ccc(C(=O)NC3CCCCC3)cc2n2c(=O)n(CC#N)nc12 | 0.58 | 2.29
COc1cc(NC(=O)Cn2nc3c(Sc4cccc(F)c4)nccn3c2=O)cc(OC)c1 | 9.3 | -0.8
